Structures are written as SMILES. Compounds without any hit were thinned out: in the full panel of roughly 83,000, 20% have a hit.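 The test compound was applied at a single concentration to cells in 96-well plates for 48 hours, and percent growth was recorded.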 Values without a mark were called inactive. The source made the active and inactive calls. Rule for the calls: active = growth percent below 10; inactive = the rest.

For eight molecules, growth results are on record in PubChem BioAssay (NCI).

Test systems include NCI-H23 lung; NCI-H226 lung; NCI-H322M lung; HOP-62 NSCLC; NCI-H460 lung; 786-0 renal; MDA-MB-231 breast; SF-268 CNS; SF-539 CNS; M14 melanoma; PC-3 prostate; UACC-62 melanoma; SK-MEL-28 melanoma; UO-31 renal; OVCAR-3 ovarian; SW-620 colon; MCF7 breast; HCT-116 colon; KM12 colon; U251 CNS.
What all share (experiment): NCI-60 one-dose screen, 48 h (100 = growth as untreated, 0 = no growth, -100 = all killed)
Holding throughout (conditions): 10 µM unless noted

As to `CC(=O)[O][Hg][c]1ccccc1`, the growth in the assay on NCI-H23 lung was -84.5% (active); with NCI-H226 lung, 81.9%; in the assay with NCI-H322M lung, 40.1%; in the assay with HOP-62 NSCLC, -87.9% (active); with NCI-H460 lung, -52.1% (active); in the assay with 786-0 renal it was -96.4% (active). Moreover, the growth in the assay with MDA-MB-231 breast was -54.8% (active); in the assay on SF-268 CNS it was -86.4% (active); in the assay with SF-539 CNS, -53.6% (active); in the assay on M14 melanoma, -90% (active); in the assay with PC-3 prostate, -57.8% (active); in the assay with UACC-62 melanoma, -69% (active). For the same molecule, the growth was -88.4% (active) in the assay on SK-MEL-28 melanoma; -94.2% (active) in the assay on UO-31 renal; -93.3% (active) in the assay on OVCAR-3 ovarian; -92.9% (active) with SW-620 colon; -75.2% (active) with MCF7 breast; -88% (active) with HCT-116 colon. Besides, the growth in the assay with KM12 colon was -95.3% (active).
As to `CCOC(=O)/C(C#N)=C/c1ccc(N(CCCl)CCCl)cc1`, the growth with NCI-H23 lung was 94.9%; in the assay on NCI-H226 lung, 72.2%; in the assay with NCI-H322M lung it was 110%; in the assay on HOP-62 NSCLC, 81.7%; with NCI-H460 lung, 41.4%; with 786-0 renal, 84.1%. Also, the growth with MDA-MB-231 breast was 90.8%; in the assay with SF-268 CNS it was 77.5%; with SF-539 CNS, 84.9%; in the assay with M14 melanoma, 105%; with U251 CNS it was 92%; in the assay with PC-3 prostate it was 69.7%. Moreover, the growth is 66.5% in the assay with UACC-62 melanoma; 99% with SK-MEL-28 melanoma; 79.3% in the assay with UO-31 renal; 108% in the assay with OVCAR-3 ovarian; 87.3% in the assay with SW-620 colon; 71.9% in the assay with MCF7 breast. The growth in the assay on HCT-116 colon was 97%; with KM12 colon, 106%.
`CC(=O)Nc1ccc(Cc2ccc(NC(C)=O)cc2)cc1`: the growth in the assay on NCI-H23 lung is 107%; in the assay with NCI-H226 lung, 107%; in the assay on NCI-H322M lung, 108%; with HOP-62 NSCLC it was 94.1%; in the assay on NCI-H460 lung, 104%; with 786-0 renal, 101%. Also, the growth is 105% in the assay with MDA-MB-231 breast; 117% in the assay on SF-268 CNS; 104% in the assay with SF-539 CNS; 99.9% in the assay on M14 melanoma; 101% in the assay on U251 CNS; 71.4% with PC-3 prostate. Further, the growth in the assay on UACC-62 melanoma is 107%; with SK-MEL-28 melanoma it was 109%; in the assay on UO-31 renal, 78%; with OVCAR-3 ovarian, 119%; in the assay on SW-620 colon it was 117%; in the assay with MCF7 breast, 99.8%. In addition, the values for the growth in the assay on HCT-116 colon and with KM12 colon were 94.9% and 139%, respectively.
Turning to `O=C(C(=O)N1CCCC1)c1cn(CCCCCn2cc(C(=O)C(=O)N3CCCC3)c3ccccc32)c2ccccc12`, the growth in the assay with NCI-H23 lung was 91.1%; in the assay on NCI-H226 lung, 89%; in the assay on NCI-H322M lung, 93.9%; with HOP-62 NSCLC it was 102%; in the assay on NCI-H460 lung, 91.3%; in the assay with 786-0 renal, 105%. Also, the growth in the assay with MDA-MB-231 breast is 77.2%; with SF-268 CNS, 91.4%; in the assay on SF-539 CNS it was 94.8%; in the assay on M14 melanoma it was 95.9%; with U251 CNS it was 88%; in the assay with PC-3 prostate, 65.9%. In addition, the growth is 65.3% with UACC-62 melanoma; 106% in the assay on SK-MEL-28 melanoma; 61.6% in the assay on UO-31 renal; 88.4% in the assay on OVCAR-3 ovarian; 91.9% with SW-620 colon; 86.6% in the assay on MCF7 breast. The growth is 94.1% with HCT-116 colon and 86.3% in the assay with KM12 colon.
For `O=C(CCl)NCNC(=O)CCl`, the growth in the assay with NCI-H23 lung was 97.8%; with NCI-H226 lung it was 112%; in the assay with NCI-H322M lung, 100%; in the assay on HOP-62 NSCLC, 97.2%; with NCI-H460 lung, 103%; with 786-0 renal it was 107%. Besides, the growth with MDA-MB-231 breast is 99.7%; in the assay on SF-268 CNS it was 98.1%; in the assay with SF-539 CNS, 101%; in the assay on M14 melanoma it was 91.5%; with U251 CNS it was 87.9%; with PC-3 prostate, 86.4%. Moreover, the growth is 82% in the assay with UACC-62 melanoma; 93.7% in the assay on SK-MEL-28 melanoma; 93.5% in the assay on UO-31 renal; 105% in the assay with OVCAR-3 ovarian; 100% in the assay on SW-620 colon; 85.1% with MCF7 breast. The growth was 92.1% with HCT-116 colon and 104% with KM12 colon.
With `COc1cc[c]([Hg][Cl])cc1`, the growth with NCI-H23 lung is 47%; in the assay on NCI-H226 lung, 100%; in the assay with NCI-H322M lung it was 99.1%; with HOP-62 NSCLC, 82.6%; in the assay with NCI-H460 lung it was 43.9%; with 786-0 renal it was 56%. Besides, the growth was 46.2% with MDA-MB-231 breast; 56.8% with SF-268 CNS; 85.2% in the assay with SF-539 CNS; 17% in the assay with M14 melanoma; -26% (active) in the assay with U251 CNS; 77.6% with PC-3 prostate. Also, the growth with UACC-62 melanoma is 12.5%; in the assay on SK-MEL-28 melanoma, 20.7%; in the assay on UO-31 renal, 96.6%; in the assay with OVCAR-3 ovarian it was -71.5% (active); in the assay with SW-620 colon, 18.9%; in the assay on MCF7 breast, 27.9%. Besides, the growth is 48.4% in the assay with HCT-116 colon and 102% in the assay on KM12 colon.
Consider `Nc1ncnc2c1c(C(=O)NO)cn2C1OC(CO)C(O)C1O` (stereo not drawn), for which the growth was -4.58% (active) in the assay on NCI-H23 lung; 13.6% in the assay on NCI-H226 lung; 3.28% (active) in the assay on NCI-H322M lung; 5.73% (active) in the assay on HOP-62 NSCLC; -21.6% (active) with NCI-H460 lung; 9.38% (active) in the assay with 786-0 renal. Also, the growth in the assay on MDA-MB-231 breast was -6.16% (active); in the assay with SF-268 CNS, -24.7% (active); in the assay with SF-539 CNS, -32.4% (active); in the assay on M14 melanoma, -53.8% (active); in the assay on U251 CNS it was 11.9%; in the assay on PC-3 prostate, -20.9% (active). The growth was -86.1% (active) in the assay on UACC-62 melanoma; -52.3% (active) in the assay on SK-MEL-28 melanoma; -58.2% (active) with UO-31 renal; -49.3% (active) in the assay with OVCAR-3 ovarian; -3.16% (active) in the assay on SW-620 colon; -47.3% (active) in the assay on MCF7 breast. The growth in the assay on HCT-116 colon was 7.69% (active); in the assay on KM12 colon it was -29.9% (active).
On to `CCOC(=O)/C=C(\C)Nc1ccc(N/C(C)=C/C(=O)OCC)c2c1Oc1ccccc1O2`, for which the growth in the assay on NCI-H23 lung is 89.7%; with NCI-H226 lung, 93.2%; with NCI-H322M lung it was 110%; with HOP-62 NSCLC, 117%; with NCI-H460 lung it was 122%; with 786-0 renal, 88.2%. For the same molecule, the growth is 79% in the assay on MDA-MB-231 breast; 107% in the assay with SF-268 CNS; 105% in the assay with SF-539 CNS; 107% in the assay on M14 melanoma; 99.2% with U251 CNS; 103% in the assay with PC-3 prostate. For the same molecule, the growth in the assay on UACC-62 melanoma was 92.3%; in the assay with SK-MEL-28 melanoma it was 114%; in the assay with OVCAR-3 ovarian, 92.6%; in the assay on SW-620 colon it was 99.4%; with MCF7 breast, 93.7%; in the assay with HCT-116 colon it was 105%. In the assay on KM12 colon, the growth is 97.6%.
